Reference: PubChem BioAssay AID1159580 (chemical genetic matrix, 2015)
Screen size: about 5,500 compounds; about 2,000 (36%) were called active. Another 18% or so got no clear call; they are omitted. Rule as the data show it: active = normalized growth mostly below about 0.91 (no sharp cut-off); inconclusive = no clear call, values can overlap the other calls; inactive = mostly above about 0.92. The list shows a part of the results.

Test: chemical genetic growth profiling, strain panel (AID 1159580);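 also: tested at 20 µM; growth read once vehicle control cultures reached saturation at 30 °C; 1 = growth at the plate median or of vehicle wells; lower values mean less growth of the strain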
Conditions: growth OD

Measured: normalized growth

NC1C[C@H]1c1ccccc1 (some centres not stated)
inactive: S. cerevisiae deletion strains, locus YJR075W, strain HOC1, hits give low values 0.998 | S. cerevisiae deletion strains, locus YKL009W, strain mrt4, hits give low values 0.989 | S. cerevisiae deletion strains, locus YKL068W, hits give low values 0.992 | S. cerevisiae deletion strains, locus YKL085W, strain MDH1 (second series), hits give low values 0.987 | S. cerevisiae deletion strains, locus YKL085W, strain MDH1, hits give low values 0.987 | S. cerevisiae deletion strains, locus YKL160W, strain elf1, hits give low values 0.964 | S. cerevisiae deletion strains, locus YKL190W, strain CNB1, hits give low values 1.01 | S. cerevisiae deletion strains, locus YKR001C, strain vps1, hits give low values 0.98 | S. cerevisiae deletion strains, locus YKR026C, strain gcn3, hits give low values 0.984 | S. cerevisiae deletion strains, locus YKR091W, strain srl3, hits give low values 0.979 | S. cerevisiae deletion strains, locus YLL001W, strain dnm1, hits give low values 0.977 | S. cerevisiae deletion strains, locus YLL026W, hits give low values 0.996 | S. cerevisiae deletion strains, locus YLL041C, strain sdh2, hits give low values 1 | S. cerevisiae deletion strains, locus YLR027C, strain aat2, hits give low values 0.987 | S. cerevisiae deletion strains, locus YLR039C, strain RIC1, hits give low values 1.01 | S. cerevisiae deletion strains, locus YLR058C, strain SHM2, hits give low values 1.01 | S. cerevisiae deletion strains, locus YLR102C, strain apc9, hits give low values 0.985 | S. cerevisiae deletion strains, locus YLR113W, strain HOG1, hits give low values 0.981 | S. cerevisiae deletion strains, locus YLR221C, strain rsa3, hits give low values 1.01 | S. cerevisiae deletion strains, locus YLR258W, strain gsy2, hits give low values 0.981 | S. cerevisiae deletion strains, locus YLR262C, strain YPT6 (second series), hits give low values 0.974 | S. cerevisiae deletion strains, locus YLR262C, strain YPT6, hits give low values 1.03 | S. cerevisiae deletion strains, locus YLR268W, strain sec22, hits give low values 0.963 | S. cerevisiae deletion strains, locus YLR320W, strain mms22, hits give low values 1.02 | S. cerevisiae deletion strains, locus YLR330W, strain CHS5, hits give low values 1.01 | S. cerevisiae deletion strains, locus YLR342W, strain FKS1 (second series), hits give low values 0.987 | S. cerevisiae deletion strains, locus YLR342W, strain FKS1, hits give low values 0.973 | S. cerevisiae deletion strains, locus YLR357W, strain rsc2, hits give low values 0.939 | S. cerevisiae deletion strains, locus YLR370C, strain arc18, hits give low values 0.989 | S. cerevisiae deletion strains, locus YLR371W, strain rom2, hits give low values 0.972 | S. cerevisiae deletion strains, locus YLR384C, strain iki3, hits give low values 0.989 | S. cerevisiae deletion strains, locus YLR418C, strain cdc73, hits give low values 0.962 | S. cerevisiae deletion strains, locus YML016C, strain PPZ1, hits give low values 1.01 | S. cerevisiae deletion strains, locus YML032C, strain rad52, hits give low values 0.985 | S. cerevisiae deletion strains, locus YML120C, strain ndi1, hits give low values 1.01 | S. cerevisiae deletion strains, locus YML124C, strain tub3, hits give low values 0.987 | S. cerevisiae deletion strains, locus YMR058W, strain fet3, hits give low values 1 | S. cerevisiae deletion strains, locus YMR078C, strain ctf18, hits give low values 0.981 | S. cerevisiae deletion strains, locus YMR125W, strain sto1, hits give low values 0.939 | S. cerevisiae deletion strains, locus YMR129W, hits give low values 0.998 | S. cerevisiae deletion strains, locus YMR205C, strain PFK2, hits give low values 1.02 | S. cerevisiae deletion strains, locus YMR223W, strain ubp8, hits give low values 0.98 | S. cerevisiae deletion strains, locus YMR231W, strain pep5, hits give low values 0.975 | S. cerevisiae deletion strains, locus YMR263W, strain SAP30, hits give low values 1 | S. cerevisiae deletion strains, locus YMR307W, strain GAS1, hits give low values 0.945 | S. cerevisiae deletion strains, locus YNL067W, strain RPL9B, hits give low values 1.01 | S. cerevisiae deletion strains, locus YNL071W, strain lat1, hits give low values 0.984 | S. cerevisiae deletion strains, locus YNL128W, strain TEP1, hits give low values 1.02 | S. cerevisiae deletion strains, locus YNL153C, strain GIM3, hits give low values 0.989 | S. cerevisiae deletion strains, locus YNL183C, strain NPR1, hits give low values 0.933 | S. cerevisiae deletion strains, locus YNL209W, strain ssb2, hits give low values 0.977 | S. cerevisiae deletion strains, locus YNL233W, strain BNI4, hits give low values 0.993 | S. cerevisiae deletion strains, locus YNL248C, strain rpa49, hits give low values 0.929 | S. cerevisiae deletion strains, locus YNL250W, strain rad50, hits give low values 0.973 | S. cerevisiae deletion strains, locus YNL271C, strain bni1, hits give low values 0.987 | S. cerevisiae deletion strains, locus YNL298W, strain CLA4, hits give low values 0.987 | S. cerevisiae deletion strains, locus YNL307C, strain MCK1, hits give low values 0.988 | S. cerevisiae deletion strains, locus YNL322C, strain KRE1 (second series), hits give low values 0.98 | S. cerevisiae deletion strains, locus YNL322C, strain KRE1, hits give low values 1.01 | S. cerevisiae deletion strains, locus YNR049C, strain mso1, hits give low values 0.989 | S. cerevisiae deletion strains, locus YNR052C, strain pop2, hits give low values 0.995 | S. cerevisiae deletion strains, locus YOL006C, strain TOP1, hits give low values 1.05 | S. cerevisiae deletion strains, locus YOL012C, strain htz1 0.845 | S. cerevisiae deletion strains, locus YOL147C, strain pex11, hits give low values 0.983 | S. cerevisiae deletion strains, locus YOR001W, strain rrp6, hits give low values 1.02 | S. cerevisiae deletion strains, locus YOR061W, strain CKA2, hits give low values 1.01 | S. cerevisiae deletion strains, locus YOR069W, strain VPS5, hits give low values 1.01 | S. cerevisiae deletion strains, locus YOR070C, strain gyp1, hits give low values 0.992 | S. cerevisiae deletion strains, locus YOR080W, strain dia2, hits give low values 0.993 | S. cerevisiae deletion strains, locus YOR083W, strain WHI5, hits give low values 0.934 | S. cerevisiae deletion strains, locus YOR106W, strain vam3, hits give low values 0.99 | S. cerevisiae deletion strains, locus YOR136W, strain idh2, hits give low values 0.982 | S. cerevisiae deletion strains, locus YOR144C, strain elg1, hits give low values 0.988 | S. cerevisiae deletion strains, locus YOR184W, strain ser1, hits give low values 0.994 | S. cerevisiae deletion strains, locus YOR231W, strain MKK1, hits give low values 0.986 | S. cerevisiae deletion strains, locus YOR265W, strain rbl2, hits give low values 0.99 | S. cerevisiae deletion strains, locus YOR270C, strain vph1, hits give low values 0.997 | S. cerevisiae deletion strains, locus YOR290C, strain snf2, hits give low values 0.964 | S. cerevisiae deletion strains, locus YOR316C, strain cot1, hits give low values 0.988 | S. cerevisiae deletion strains, locus YPL051W, strain arl3, hits give low values 0.983 | S. cerevisiae deletion strains, locus YPL055C, strain LGE1, hits give low values 1 | S. cerevisiae deletion strains, locus YPL078C, strain atp4, hits give low values 0.975 | S. cerevisiae deletion strains, locus YPL106C, strain sse1, hits give low values 0.961 | S. cerevisiae deletion strains, locus YPL240C, strain hsp82, hits give low values 1.02 | S. cerevisiae deletion strains, locus YPL241C, strain CIN2, hits give low values 1 | S. cerevisiae deletion strains, locus YPL256C, strain CLN2, hits give low values 0.956 | S. cerevisiae deletion strains, locus YPR119W, strain clb2, hits give low values 0.991 | S. cerevisiae deletion strains, locus YPR141C, strain kar3, hits give low values 0.981 | S. cerevisiae deletion strains, locus YPR163C, strain tif3, hits give low values 0.983 | S. cerevisiae deletion strains, locus YPR167C, strain met16, hits give low values 0.984 | S. cerevisiae deletion strains, strain wtn01, hits give low values 0.964 | S. cerevisiae strains, strain wild type, hits give low values 1.01
